Data on 104 compounds can be found in PubChem BioAssay AID1823 (The Scripps Research Institute Molecular Screening Center, 2009).

The structures appear in SMILES notation. The campaign covered roughly 16,000 compounds. About 70 (0.4%) were called active. This excerpt belongs to a sample that is enriched for actives. A number with no mark means an inactive call. Cut-off read from the data, not from the text of the source: active = inhibition above about 75%; inactive = the rest.

A short description of this assay: quenches luminol chemiluminescence in Nox1 counter-screen (AID 1823). To be noted: HRP/luminol/H2O2 chemiluminescence counterscreen; at 6.7 µM; stronger effect = higher value.
For the compound `CCOC(=O)c1cc(C)n(-c2cccc([N+](=O)[O-])c2)c1-c1ccccc1`, the inhibition was 1.22%.
Regarding `O=C(NNC(=S)Nc1ccccc1Cl)c1ccc(OC(F)(F)F)cc1`, the inhibition is 2.9%.
With `O=[N+]([O-])c1ccc2c(c1)CCN2S(=O)(=O)c1ccccc1`, the inhibition is -4.92%.
With `Cc1nc(C(F)(F)F)ccc1C(=O)NC1CCCc2ccccc21` (centres undefined), the inhibition is 3.59%.
The result for `CNC(=O)c1ccccc1Sc1ccccc1C(=O)NC` reads -0.03%; that for `CCOC(=O)c1c(C)nn(-c2ncccc2NC(=O)Nc2cccc(Cl)c2Cl)c1C`, -3.12%.
In the case of `CSc1sc(C(=O)NC2CC2)c(-c2ccc(Cl)cc2)c1C#N` it was 2.76%; in that of `Cc1c(S(=O)(=O)c2ccc(Cl)cc2)csc1C(=O)Nc1ccc2c(c1)OCCO2`, 0.51%.
Regarding `Cn1nnnc1SCC(=O)Nc1ccc(OC(F)(F)F)cc1`, the inhibition was -2.01%.
Regarding `CSc1nnc(SC)n1CCNC(=O)Nc1cccc(Cl)c1`, the inhibition was 3.79%.
Consider `CCCCCCCCCCCCCC#CC(O)C(N)CO` (centres undefined), for which the inhibition was 2.24%.
Take `CC(CC(=O)O)Oc1ccc(Cl)cc1[N+](=O)[O-]` (centres undefined): the inhibition is 0.37%.
In the case of `COc1ccc2c(OC(C)=O)coc2c1`, the inhibition is -1.52%.
For `O=C(Nc1ccc2c(c1)OCCO2)c1cnccn1`, the inhibition is 1.1%.
With `COc1ccc(CCNC(=O)c2ccccc2-c2ccccc2C(=O)O)cc1OC`, the inhibition is -7.76%.
`Cc1c(N/N=C(\C#N)c2nc3ccccc3[nH]2)c(=O)n(-c2ccccc2)n1C`: the inhibition is 7.97%.
Turning to `N#Cc1sccc1Br`, the inhibition was 0.55%.
With `O=C(Nc1ccc(C(F)(F)F)cn1)c1ccc(Oc2cc(Cl)cc(Cl)c2)o1`, the inhibition was 0.64%.
Turning to `O=C(O)CCC(=O)Nc1ccc2c(c1)OCCCO2`, the inhibition is -0.93%.
In the case of `Cc1ccc(N=C2SC3(CC3)C(=O)N2c2ccc(C)cc2)cc1` it was -0.15%.
Regarding `CCOC(=O)c1c[nH]n2c(=O)c3c(nc12)CCC3`, the inhibition was 0.29%.
As to `COc1cc(CC/C(C)=N/O)ccc1O`, the inhibition was 2.62%.
Regarding `CCOC(=O)Cn1cc(Cl)ccc1=O`, the inhibition was -6.12%.
Take `O=C(CSC(=S)N1CCCCC1)c1c(F)cccc1F`: the inhibition was 26.8%.
For the compound `O=c1c2cc(-c3ccccc3)sc2nc2n1N=C(c1cccs1)CS2`, the inhibition is -0.02%.
On to `CC(C)CC(F)Cc1cnc(=O)[nH]c1` (centres undefined), for which the inhibition is -1.51%.
In the case of `Cc1ccc(S(=O)(=O)NNC(=O)c2ccccc2N)cc1`, the inhibition was 37.9%.
Consider `COC(=O)c1cc(S(=O)(=O)NCc2csc(-c3cccs3)n2)oc1C`, for which the inhibition was 2.46%.
In the case of `O=[N+]([O-])c1ccc(C2CC2(Br)Br)cc1` (centres undefined) it was 0.05%; in that of `Nc1nc(C23CC4CC(CC(C4)C2)C3)cs1`, -1.09%; in that of `CO/N=C(/C)c1ccc2c(c1)CCO2`, -0.06%.
Consider `COc1ccc2cc(/C(C)=N/OC(=O)Nc3ccccc3)ccc2c1`, for which the inhibition is -18.6%.
In the case of `CCOC(=O)c1c(-c2ccco2)csc1NC(=O)Nc1ccc(Cl)cc1`, the inhibition was 3.19%.
On to `O=C(O)CC(CC(=O)N1CCOCC1)c1ccccc1` (centres undefined), for which the inhibition was -4.82%.
As for `Cc1nc(-c2ccc(NC(=O)COCC(=O)O)cc2)cs1`, the inhibition was 21.6%.
On to `CCc1ccc(S(=O)(=O)Nc2ccc(C)c(NS(C)(=O)=O)c2)cc1`, for which the inhibition is 6.77%.
Regarding `CC1=NCCNC(C)=C1N1CCOCC1`, the inhibition was -0.98%.
As to `CC(C)(C)c1ccc(NC(=O)c2ccco2)c(NC(=O)C(Cl)(Cl)Cl)c1`, the inhibition is -4.94%.
In the case of `CSc1sc(NC(=O)N2CCOCC2)c(-c2ccc(Cl)cc2)c1C#N` it was 3.63%; in that of `COC(=O)c1sc(S(C)=O)c(-c2ccon2)c1C` (centres undefined), 0.42%; in that of `N#Cc1ccc(Oc2ccc(Cl)cc2)c([N+](=O)[O-])c1`, -1.59%.
For the compound `N#Cc1c(C2CCCCC2)[nH]c(=S)[nH]c1=O`, the inhibition was 11.2%.
`Cc1cc(/C(N)=N/OC(=O)c2cccs2)c(-c2ccccc2)o1`: the inhibition is -4.79%.
Regarding `O=C(Nc1ccc(I)cc1Cl)C(=S)NCc1cccs1`, the inhibition is -1.16%.
With `N#CNC(N)=Nc1cc(Cl)ccc1Cl`, the inhibition is -0.88%.
The result for `O=C(NCCO)NCCSc1ccc(F)cc1` reads -2.48%.
Turning to `NS(=O)(=O)c1ccc(Oc2c(Cl)cccc2[N+](=O)[O-])cc1`, the inhibition is -4.5%.
`OCCNC(=S)Nc1ccccc1-c1ccccc1`: the inhibition was 0.57%.
As for `CSc1sc(C(N)=O)cc1C#N`, the inhibition is -6.88%.
Regarding `Cn1ncc(Br)c1NC(=O)C(C)(C)C`, the inhibition is 4.37%.
`O=C(NNC(=S)Nc1ccc(S(=O)(=O)N2CCCCC2)cc1)c1ccncc1`: the inhibition was 12.6%.
For the compound `COC(=O)c1c(C(=O)OC)c2n(c1C)CCS2`, the inhibition was -2.55%.
As to `N#Cc1ccc(-c2csc(COc3ccccc3Cl)n2)cc1`, the inhibition is -1.21%.
In the case of `FC(F)(F)c1ccc(-n2cn[nH]c2=S)cc1` it was 53.1%; in that of `O=C(O)CCc1cccnc1`, -4.95%; in that of `Cc1cc(C)nc(NC(=S)c2ccc(NC(=O)/C=C/C(=O)O)cc2)n1`, -2.67%.
For `c1ccc(-c2nsc(N3CCNCC3)n2)cc1`, the inhibition was -5%.
For `O=c1[nH]cc(Br)c(=O)[nH]1`, the inhibition is -0.43%.
`CSc1n[nH]c(=O)n1-c1cccc(C(F)(F)F)c1`: the inhibition was 1.69%.
Consider `O=C(CN1CCOCC1)NNC(=O)c1cccs1`, for which the inhibition is 3.1%.
Regarding `CCCN(CCC)S(=O)(=O)c1ccc(C(=O)Oc2c(C)cccc2OC)cc1`, the inhibition is -5.62%.
As for `O=C(Nc1ccc(F)cc1OC(F)(F)F)N1CCC(O)CC1`, the inhibition was -1.8%.
Take `CC(C)(C)c1ccc(C(=O)CC(N)=O)cc1`: the inhibition was 6.19%.
The result for `Cc1onc(-c2ccccc2Cl)c1NC(=O)N1c2ccc(F)cc2CCC1C` (centres undefined) reads 8.92%; that for `COC(=O)/C=C/c1cn(C2OCC(CO)C2O)c(=O)[nH]c1=O` (centres undefined), -0.07%; that for `CCOC(=O)NC(=O)/C(=C/NCc1cccs1)C(=O)OCC`, 1.42%.
For the compound `COC(=O)C(C#N)c1ccc(C(F)(F)F)cc1[N+](=O)[O-]` (centres undefined), the inhibition was 4.34%.
On to `COc1ccc(Cc2nnc(SC)[nH]c2=O)cc1`, for which the inhibition is 1.75%.
As to `O=C1C(Cl)=C(Oc2cc(Cl)c(Cl)cc2Cl)C(=O)c2ccccc21`, the inhibition was 0.81%.
The result for `CCOC(=O)c1cc(CC)sc1NC(=O)c1cccc(C(F)(F)F)c1` reads -4.21%; that for `COc1ccccc1NC(=O)c1ccc(C#Cc2ccccc2)o1`, 0.37%.
On to `Cc1c(C)c(C)c(CSC(=N)CC#N)c(C)c1C`, for which the inhibition was -1.01%.
As to `c1ccc2sc(-c3csc(-c4ccc5c(c4)OCCO5)n3)nc2c1`, the inhibition was 3.06%.
The result for `O=c1[nH]c2c(=O)[nH]c(=S)[nH]c2nc1/C=C(\O)c1ccccc1` reads -2.84%; that for `CSC(C)C(=O)/C=C/N(C)C` (centres undefined), -4.32%; that for `O=C(CCN1CCN(C(c2ccccc2)c2ccccc2)CC1)c1ccccc1`, -3.01%.
`N/C(Cc1cccs1)=N\OC(=O)c1ccccc1`: the inhibition was -0.54%.
As for `COc1ccc(OC(=O)/C=C/c2sc3ccccc3c2C)cc1`, the inhibition is -0.97%.
As to `CC(=O)N1c2ccccc2C=Cc2ccccc21`, the inhibition is 2.77%.
Take `O=C(Nc1ccccc1)Nc1nc2ccccc2s1`: the inhibition is -7.1%.
For `N#CC(C#N)=CNc1c(F)cccc1Cl`, the inhibition is -4.02%.
In the case of `CCOC(=O)O/N=C(\N)c1ccc(Cl)cc1` it was -3.37%; in that of `O=[N+]([O-])c1ccc(-c2ccc(I)cc2)cc1`, -6.68%; in that of `CCCS(=O)(=O)c1csc(C(=O)OC)c1N/N=C/c1cccs1`, 1.56%.
Regarding `CCSC(=O)NCc1ccccc1`, the inhibition is -0.89%.
Regarding `CCOC(=O)c1cc(CC)sc1NC(=O)c1cccnc1Oc1ccccc1`, the inhibition is 0.49%.
The result for `COc1cccc2c1c(NS(=O)(=O)c1cn(C)cn1)nn2C` reads -21.4%; that for `CCOC(=O)C(NC(=O)c1ccco1)(Nc1cc(C)ccn1)C(F)(F)F` (centres undefined), -2.71%; that for `CC(C)S(=O)(=O)/C(C#N)=C/NN1CCOCC1`, 41%.
`CCCCc1c(O)cc(-c2ccccc2)n(Cc2ccccc2)c1=O`: the inhibition is 7.84%.
The result for `CC1CN(c2ccc(NC(=S)NCc3cccs3)cc2)CC(C)O1` (centres undefined) reads -35.2%; that for `Cc1ccc(S(C)(=O)=NC(=O)NS(=O)(=O)Oc2ccc(Cl)cc2Cl)cc1` (centres undefined), 2.88%.
The result for `CC(C)c1ccc(N2C(=O)/C(=C\c3ccc(-c4ccc([N+](=O)[O-])cc4)o3)SC2=S)cc1` reads 2.47%; that for `CNC(=S)NNC(=O)c1cc(C)on1`, 11%.
As to `CC(C)(C)NC(=O)[C@@H]1C[C@@H]2CCCC[C@@H]2CN1C(=O)c1ccno1`, the inhibition is -0.12%.
The result for `CCOC(=O)c1c(C)csc1NC(=O)CC(=O)C(F)(F)F` reads -0.11%; that for `O=c1[nH]/c(=C/c2ccc(OC(F)(F)F)cc2)c(=O)[nH]/c1=C/c1ccc(OC(F)(F)F)cc1`, 0.16%.
Consider `COC(=O)c1sccc1NC(=S)Nc1ccc(C)cc1`, for which the inhibition is -25.1%.
Regarding `COCCCN/C(SCc1c(F)cccc1Cl)=C(\C#N)C(N)=O`, the inhibition is 1.37%.
The result for `CCCCCCCN=C(C)c1ccccc1O` reads -3.37%; that for `CC(C)NC(=O)NNc1c(Cl)cncc1Cl`, -1.24%.
For the compound `O=C(c1cc(-c2cccs2)on1)N1CCCCC1`, the inhibition is 3.17%.
Turning to `Cc1noc(C)c1C(=O)N1CCOCC1`, the inhibition is -1.15%.
As for `CC1=NOC(=O)/C1=C\c1ccccc1`, the inhibition is 3.43%.
